# In article PMC7862700, “An all-to-all approach to the identification of sequence-specific readers for epigenetic DNA modifications on cytosine”:
# Tests used:
# Experiment in all cases: DAPPL (digital affinity profiling via proximity ligation, sequencing); 10 mM Tris-HCl pH 7.5, 50 mM NaCl, 1 mM DTT, 4% glycerol, room temperature, 30 min; GST-TFs on glutathione beads, 16-mer random dsDNA library, 0.1% formaldehyde crosslink after washing; high values mean tight binding
# [1] = biological target: T1, FEV (Homo sapiens, UniProt Q99581 1-238); details: protein: recombinant; tags: N-terminal GST; dsDNA, one strand shown
# T1 sequence: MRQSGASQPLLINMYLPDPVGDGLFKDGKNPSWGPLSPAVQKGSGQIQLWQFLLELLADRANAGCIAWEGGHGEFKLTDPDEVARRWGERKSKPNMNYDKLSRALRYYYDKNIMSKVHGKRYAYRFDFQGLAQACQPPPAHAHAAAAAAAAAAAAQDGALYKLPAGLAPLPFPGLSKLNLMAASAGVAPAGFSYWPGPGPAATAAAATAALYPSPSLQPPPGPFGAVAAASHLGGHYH
# In short: (§1)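 Binding signal is each hexamer's read frequency for a factor divided by its frequency in the tag-only sample. The factors were GST-fused human transcription factors from yeast, captured on glutathione beads, DNA-barcoded and pooled with that sample. Pools were incubated with 200 nmole of a random double-stranded 16-mer DNA library in Tris/NaCl/DTT/glycerol buffer at room temperature for 30 min, then washed, crosslinked with 0.1% formaldehyde, proximity-ligated with BsaI/T4 ligase (1 h, 37 °C), PCR-amplified and sequenced on an Illumina NextSeq500.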
# [2] = biological target: ETV5 (Homo sapiens, UniProt P41161 1-510); details: protein: recombinant; tags: N-terminal GST; dsDNA, one strand shown
# Chain of ETV5 (P41161 whole entry): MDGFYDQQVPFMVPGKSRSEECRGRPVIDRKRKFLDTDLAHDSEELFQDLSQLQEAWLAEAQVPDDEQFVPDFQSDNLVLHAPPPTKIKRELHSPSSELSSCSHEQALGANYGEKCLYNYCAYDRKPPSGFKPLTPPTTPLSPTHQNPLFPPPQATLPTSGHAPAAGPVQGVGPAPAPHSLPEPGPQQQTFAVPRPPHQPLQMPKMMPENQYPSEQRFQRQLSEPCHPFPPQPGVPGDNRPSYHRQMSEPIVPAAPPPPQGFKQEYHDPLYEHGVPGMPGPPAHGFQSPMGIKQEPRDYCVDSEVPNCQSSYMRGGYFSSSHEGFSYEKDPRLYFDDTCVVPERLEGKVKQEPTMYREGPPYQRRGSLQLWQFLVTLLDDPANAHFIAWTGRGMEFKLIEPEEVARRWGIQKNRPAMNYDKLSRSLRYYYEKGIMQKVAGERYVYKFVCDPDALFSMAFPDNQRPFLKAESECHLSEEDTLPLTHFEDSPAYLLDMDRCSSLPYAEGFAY
# In short: as §1
# [3] = biological target: HSF1 (Homo sapiens, UniProt Q00613 1-529); details: protein: recombinant; tags: N-terminal GST; chain copies: 3; dsDNA, one strand shown
# Chain of HSF1 (Q00613 whole entry): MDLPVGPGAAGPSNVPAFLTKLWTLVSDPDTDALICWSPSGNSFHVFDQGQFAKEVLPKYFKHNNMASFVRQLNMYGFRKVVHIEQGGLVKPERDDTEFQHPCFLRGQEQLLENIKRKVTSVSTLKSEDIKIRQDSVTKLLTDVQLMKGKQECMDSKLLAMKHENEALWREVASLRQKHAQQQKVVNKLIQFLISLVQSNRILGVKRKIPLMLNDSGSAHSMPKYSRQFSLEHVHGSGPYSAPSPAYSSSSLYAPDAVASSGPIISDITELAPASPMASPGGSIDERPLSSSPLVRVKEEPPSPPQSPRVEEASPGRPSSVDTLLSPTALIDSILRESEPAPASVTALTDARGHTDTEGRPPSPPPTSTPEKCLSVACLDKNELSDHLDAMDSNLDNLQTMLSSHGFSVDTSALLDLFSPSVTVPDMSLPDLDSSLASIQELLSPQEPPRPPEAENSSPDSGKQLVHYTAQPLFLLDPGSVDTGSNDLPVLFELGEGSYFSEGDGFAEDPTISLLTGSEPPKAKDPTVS
# In short: as §1
# [4] = biological target: T2, SPIC (Homo sapiens, UniProt Q8N5J4 1-248); details: protein: recombinant; tags: N-terminal GST; dsDNA, one strand shown
# T2 sequence: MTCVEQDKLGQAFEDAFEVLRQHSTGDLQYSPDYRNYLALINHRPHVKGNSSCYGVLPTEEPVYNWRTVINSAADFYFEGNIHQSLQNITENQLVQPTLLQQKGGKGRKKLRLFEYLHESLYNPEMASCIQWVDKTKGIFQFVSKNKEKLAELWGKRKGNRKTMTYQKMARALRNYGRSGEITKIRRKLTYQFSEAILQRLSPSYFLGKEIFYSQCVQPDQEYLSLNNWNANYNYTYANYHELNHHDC
# In short: as §1
# [5] = biological target: ELF4 (Homo sapiens, UniProt Q99607 1-663); details: protein: recombinant; tags: N-terminal GST; dsDNA, one strand shown
# Chain of ELF4 (Q99607 whole entry): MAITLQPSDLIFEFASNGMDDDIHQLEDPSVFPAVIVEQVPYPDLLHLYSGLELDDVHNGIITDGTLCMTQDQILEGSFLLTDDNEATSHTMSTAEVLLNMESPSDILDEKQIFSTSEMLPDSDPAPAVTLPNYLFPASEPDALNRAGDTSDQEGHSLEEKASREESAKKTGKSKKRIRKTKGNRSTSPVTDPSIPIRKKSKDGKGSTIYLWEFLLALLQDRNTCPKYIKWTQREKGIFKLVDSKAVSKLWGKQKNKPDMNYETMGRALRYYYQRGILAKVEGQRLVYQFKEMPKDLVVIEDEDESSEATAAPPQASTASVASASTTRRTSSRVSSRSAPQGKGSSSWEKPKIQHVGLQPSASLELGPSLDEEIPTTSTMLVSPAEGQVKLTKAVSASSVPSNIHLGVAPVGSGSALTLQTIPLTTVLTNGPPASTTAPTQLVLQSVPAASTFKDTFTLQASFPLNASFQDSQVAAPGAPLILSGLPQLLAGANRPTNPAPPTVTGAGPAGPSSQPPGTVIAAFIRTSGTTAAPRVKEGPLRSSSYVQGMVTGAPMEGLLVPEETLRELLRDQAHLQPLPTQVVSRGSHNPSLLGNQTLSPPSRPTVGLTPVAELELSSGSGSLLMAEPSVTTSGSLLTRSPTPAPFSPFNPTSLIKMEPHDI
# In short: as §1
# [6] = biological target: T3, ELK4 (Homo sapiens, UniProt P28324-2 1-405); details: protein: recombinant; tags: N-terminal GST; dsDNA, one strand shown
# T3 sequence: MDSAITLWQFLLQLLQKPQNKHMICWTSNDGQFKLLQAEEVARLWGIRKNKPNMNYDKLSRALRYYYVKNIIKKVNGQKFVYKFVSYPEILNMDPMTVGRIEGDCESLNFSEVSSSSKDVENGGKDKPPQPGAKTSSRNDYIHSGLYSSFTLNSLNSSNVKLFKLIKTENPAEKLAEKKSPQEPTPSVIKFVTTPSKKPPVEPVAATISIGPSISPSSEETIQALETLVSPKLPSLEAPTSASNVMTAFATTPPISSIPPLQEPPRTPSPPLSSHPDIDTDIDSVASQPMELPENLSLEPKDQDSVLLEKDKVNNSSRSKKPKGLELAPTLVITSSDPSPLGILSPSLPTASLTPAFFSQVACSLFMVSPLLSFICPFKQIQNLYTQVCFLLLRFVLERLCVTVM
# In short: as §1
# [7] = biological target: T4, ETV2 (Homo sapiens, UniProt O00321 1-342); details: protein: recombinant; tags: N-terminal GST; dsDNA, one strand shown
# T4 sequence: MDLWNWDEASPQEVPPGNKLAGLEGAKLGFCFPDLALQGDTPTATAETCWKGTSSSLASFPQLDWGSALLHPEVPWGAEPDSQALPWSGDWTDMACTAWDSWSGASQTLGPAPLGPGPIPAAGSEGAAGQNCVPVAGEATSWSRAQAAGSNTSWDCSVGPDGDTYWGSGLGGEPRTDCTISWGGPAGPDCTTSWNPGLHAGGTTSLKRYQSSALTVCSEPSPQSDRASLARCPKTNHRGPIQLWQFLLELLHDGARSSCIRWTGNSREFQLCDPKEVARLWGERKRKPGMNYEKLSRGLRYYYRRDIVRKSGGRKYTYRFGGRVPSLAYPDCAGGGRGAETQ
# In short: as §1
# [8] = biological target: T5, ELF3 (Homo sapiens, UniProt P78545 1-371); details: protein: recombinant; tags: N-terminal GST; dsDNA, one strand shown
# T5 sequence: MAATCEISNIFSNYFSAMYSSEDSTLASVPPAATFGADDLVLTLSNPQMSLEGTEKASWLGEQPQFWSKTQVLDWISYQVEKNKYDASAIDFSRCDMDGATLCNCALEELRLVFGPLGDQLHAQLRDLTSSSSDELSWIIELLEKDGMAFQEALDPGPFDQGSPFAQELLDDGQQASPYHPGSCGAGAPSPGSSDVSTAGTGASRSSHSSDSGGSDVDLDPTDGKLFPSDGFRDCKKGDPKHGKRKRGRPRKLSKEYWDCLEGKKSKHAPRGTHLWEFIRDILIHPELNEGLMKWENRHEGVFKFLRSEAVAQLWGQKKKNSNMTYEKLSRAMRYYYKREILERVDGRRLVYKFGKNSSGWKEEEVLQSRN
# In short: as §1
# [9] = biological target: CRX (Homo sapiens, UniProt O43186 1-299); details: protein: recombinant; tags: N-terminal GST; dsDNA, one strand shown
# Chain of CRX (O43186 whole entry): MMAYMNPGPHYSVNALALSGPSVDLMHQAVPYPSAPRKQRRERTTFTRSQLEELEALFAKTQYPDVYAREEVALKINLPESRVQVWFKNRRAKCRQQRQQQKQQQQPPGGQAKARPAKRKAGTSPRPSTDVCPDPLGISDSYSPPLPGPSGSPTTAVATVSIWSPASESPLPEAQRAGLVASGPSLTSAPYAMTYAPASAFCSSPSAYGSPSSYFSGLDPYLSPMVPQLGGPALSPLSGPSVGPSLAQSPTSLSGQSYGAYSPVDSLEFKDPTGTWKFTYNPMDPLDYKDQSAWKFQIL
# In short: as §1
# [10] = biological target: ETV1 (Homo sapiens, UniProt P50549 1-477); details: protein: recombinant; tags: N-terminal GST; dsDNA, one strand shown
# Chain of ETV1 (P50549 whole entry): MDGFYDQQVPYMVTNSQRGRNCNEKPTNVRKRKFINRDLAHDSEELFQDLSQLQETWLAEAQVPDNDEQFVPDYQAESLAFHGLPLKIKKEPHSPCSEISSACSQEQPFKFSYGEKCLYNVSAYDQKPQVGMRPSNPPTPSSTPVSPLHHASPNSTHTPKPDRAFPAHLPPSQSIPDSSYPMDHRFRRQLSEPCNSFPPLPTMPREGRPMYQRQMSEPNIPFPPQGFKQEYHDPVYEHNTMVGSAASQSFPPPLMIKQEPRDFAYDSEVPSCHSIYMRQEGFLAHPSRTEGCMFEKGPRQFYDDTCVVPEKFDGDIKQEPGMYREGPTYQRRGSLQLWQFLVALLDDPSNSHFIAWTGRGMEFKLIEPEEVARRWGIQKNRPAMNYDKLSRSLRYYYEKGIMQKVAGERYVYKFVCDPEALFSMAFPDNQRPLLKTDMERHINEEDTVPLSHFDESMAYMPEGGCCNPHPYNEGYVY
# In short: as §1
# [11] = biological target: T6, ERF (Homo sapiens, UniProt P50548 1-548); details: protein: recombinant; tags: N-terminal GST; dsDNA, one strand shown
# T6 sequence: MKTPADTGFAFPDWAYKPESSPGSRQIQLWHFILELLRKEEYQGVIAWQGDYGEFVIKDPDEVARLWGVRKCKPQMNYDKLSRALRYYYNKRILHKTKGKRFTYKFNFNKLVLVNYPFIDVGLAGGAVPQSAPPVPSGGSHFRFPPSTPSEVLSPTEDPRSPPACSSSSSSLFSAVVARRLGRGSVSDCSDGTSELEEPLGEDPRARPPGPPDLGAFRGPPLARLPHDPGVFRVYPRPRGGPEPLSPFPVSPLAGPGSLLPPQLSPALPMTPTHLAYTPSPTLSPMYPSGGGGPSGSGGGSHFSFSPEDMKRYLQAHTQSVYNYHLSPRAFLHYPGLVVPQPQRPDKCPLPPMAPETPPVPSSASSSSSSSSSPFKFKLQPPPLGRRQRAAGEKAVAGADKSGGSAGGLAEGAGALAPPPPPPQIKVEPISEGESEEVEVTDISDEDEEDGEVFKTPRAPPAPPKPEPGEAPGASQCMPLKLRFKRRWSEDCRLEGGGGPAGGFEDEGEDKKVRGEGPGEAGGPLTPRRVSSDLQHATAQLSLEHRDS
# In short: as §1
# [12] = biological target: T7, ETV3L (Homo sapiens, UniProt Q6ZN32 1-361); details: protein: recombinant; tags: N-terminal GST; dsDNA, one strand shown
# T7 sequence: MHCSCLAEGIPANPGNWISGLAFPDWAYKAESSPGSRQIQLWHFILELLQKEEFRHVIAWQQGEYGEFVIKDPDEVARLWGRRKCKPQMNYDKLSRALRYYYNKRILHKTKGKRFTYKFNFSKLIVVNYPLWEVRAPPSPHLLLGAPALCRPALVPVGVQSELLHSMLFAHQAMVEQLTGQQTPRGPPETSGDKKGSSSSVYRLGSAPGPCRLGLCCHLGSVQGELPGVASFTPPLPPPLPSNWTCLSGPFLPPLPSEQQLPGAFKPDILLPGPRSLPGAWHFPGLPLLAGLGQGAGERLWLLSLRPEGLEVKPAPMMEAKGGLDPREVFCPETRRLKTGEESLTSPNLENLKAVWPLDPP
# In short: as §1
# [13] = biological target: T8, ETS2 (Homo sapiens, UniProt P15036 1-469); details: protein: recombinant; tags: N-terminal GST; dsDNA, one strand shown
# T8 sequence: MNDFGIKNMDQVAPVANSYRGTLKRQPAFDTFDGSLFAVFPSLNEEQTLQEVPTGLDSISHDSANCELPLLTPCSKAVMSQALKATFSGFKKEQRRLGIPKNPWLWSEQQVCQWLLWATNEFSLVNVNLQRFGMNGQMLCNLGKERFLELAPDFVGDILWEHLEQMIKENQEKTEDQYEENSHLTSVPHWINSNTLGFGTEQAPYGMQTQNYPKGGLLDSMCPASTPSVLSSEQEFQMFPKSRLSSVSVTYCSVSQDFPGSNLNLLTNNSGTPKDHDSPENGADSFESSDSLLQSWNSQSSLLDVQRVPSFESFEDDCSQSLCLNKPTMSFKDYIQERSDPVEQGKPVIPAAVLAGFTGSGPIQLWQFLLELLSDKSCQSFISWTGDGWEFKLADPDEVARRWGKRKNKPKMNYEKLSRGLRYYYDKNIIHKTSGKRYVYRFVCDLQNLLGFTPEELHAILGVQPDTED
# In short: as §1
# [14] = biological target: T9, SPDEF (Homo sapiens, UniProt O95238 1-335); details: protein: recombinant; tags: N-terminal GST; dsDNA, one strand shown
# T9 sequence: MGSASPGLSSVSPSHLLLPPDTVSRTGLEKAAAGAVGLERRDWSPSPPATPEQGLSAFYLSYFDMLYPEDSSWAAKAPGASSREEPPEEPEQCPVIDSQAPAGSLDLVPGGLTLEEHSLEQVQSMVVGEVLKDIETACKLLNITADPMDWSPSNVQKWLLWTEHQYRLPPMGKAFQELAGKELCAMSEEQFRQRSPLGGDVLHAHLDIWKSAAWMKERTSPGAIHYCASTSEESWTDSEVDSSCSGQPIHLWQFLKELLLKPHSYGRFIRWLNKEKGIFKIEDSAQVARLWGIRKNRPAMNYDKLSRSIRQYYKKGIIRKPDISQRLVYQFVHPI
# In short: as §1
# [15] = biological target: T10, ETV7 (Homo sapiens, UniProt Q9Y603 1-341); details: protein: recombinant; tags: N-terminal GST; dsDNA, one strand shown
# T10 sequence: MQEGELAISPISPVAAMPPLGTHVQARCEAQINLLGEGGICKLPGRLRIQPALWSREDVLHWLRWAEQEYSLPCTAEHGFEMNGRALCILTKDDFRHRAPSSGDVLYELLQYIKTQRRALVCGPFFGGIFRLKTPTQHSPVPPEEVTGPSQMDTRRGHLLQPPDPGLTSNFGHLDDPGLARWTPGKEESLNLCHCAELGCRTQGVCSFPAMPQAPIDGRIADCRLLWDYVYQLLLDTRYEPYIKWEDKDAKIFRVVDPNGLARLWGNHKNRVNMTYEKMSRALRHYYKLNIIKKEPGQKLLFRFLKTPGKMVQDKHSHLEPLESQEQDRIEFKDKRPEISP
# In short: as §1
# [16] = biological target: T11, ELF5 (Homo sapiens, UniProt Q9UKW6-2 1-255); details: protein: recombinant; tags: N-terminal GST; dsDNA, one strand shown
# T11 sequence: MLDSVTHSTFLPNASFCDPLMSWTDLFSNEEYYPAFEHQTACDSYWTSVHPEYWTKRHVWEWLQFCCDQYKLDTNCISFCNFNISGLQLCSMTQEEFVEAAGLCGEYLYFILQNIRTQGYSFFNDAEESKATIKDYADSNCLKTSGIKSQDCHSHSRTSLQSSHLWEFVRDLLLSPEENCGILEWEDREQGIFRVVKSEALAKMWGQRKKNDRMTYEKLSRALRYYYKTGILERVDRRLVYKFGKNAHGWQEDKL
# In short: as §1
# [17] = biological target: T12, ETV3 (Homo sapiens, UniProt P41162-2 1-143); details: protein: recombinant; tags: N-terminal GST; dsDNA, one strand shown
# T12 sequence: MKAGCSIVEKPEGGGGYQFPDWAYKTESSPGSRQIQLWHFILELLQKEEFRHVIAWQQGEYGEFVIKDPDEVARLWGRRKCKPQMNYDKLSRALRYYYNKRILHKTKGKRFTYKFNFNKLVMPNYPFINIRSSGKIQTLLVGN
# In short: as §1
# [18] = biological target: ETV6 (Homo sapiens, UniProt P41212 1-452); details: protein: recombinant; tags: N-terminal GST; dsDNA, one strand shown
# Chain of ETV6 (P41212 whole entry): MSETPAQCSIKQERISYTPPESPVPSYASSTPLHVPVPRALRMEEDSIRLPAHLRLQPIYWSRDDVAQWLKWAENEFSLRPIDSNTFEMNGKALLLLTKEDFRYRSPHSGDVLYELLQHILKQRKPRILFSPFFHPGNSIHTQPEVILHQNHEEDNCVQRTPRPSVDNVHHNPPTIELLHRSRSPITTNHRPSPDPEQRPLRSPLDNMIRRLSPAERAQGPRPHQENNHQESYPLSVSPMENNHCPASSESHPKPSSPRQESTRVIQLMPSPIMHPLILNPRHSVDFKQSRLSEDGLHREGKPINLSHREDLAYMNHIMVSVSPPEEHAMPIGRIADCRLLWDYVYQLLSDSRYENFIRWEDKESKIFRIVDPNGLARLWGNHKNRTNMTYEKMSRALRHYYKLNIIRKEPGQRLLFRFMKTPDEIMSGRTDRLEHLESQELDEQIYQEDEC
# In short: as §1
sequence,measurement,setting,value
CCCGCA,binding signal,[1],"1.26 fold enrichment (6-mer frequency, TF over GST control)"
same,binding signal,[2],"1.27 fold enrichment (6-mer frequency, TF over GST control)"
same,binding signal,[3],"1.22 fold enrichment (6-mer frequency, TF over GST control)"
same,binding signal,[4],"1.27 fold enrichment (6-mer frequency, TF over GST control)"
same,binding signal,[5],"1.34 fold enrichment (6-mer frequency, TF over GST control)"
same,binding signal,[6],"1.35 fold enrichment (6-mer frequency, TF over GST control)"
same,binding signal,[7],"1.28 fold enrichment (6-mer frequency, TF over GST control)"
same,binding signal,[8],"1.36 fold enrichment (6-mer frequency, TF over GST control)"
same,binding signal,[9],"1.1 fold enrichment (6-mer frequency, TF over GST control)"
same,binding signal,[10],"1.23 fold enrichment (6-mer frequency, TF over GST control)"
same,binding signal,[11],"1.24 fold enrichment (6-mer frequency, TF over GST control)"
same,binding signal,[12],"1.22 fold enrichment (6-mer frequency, TF over GST control)"
same,binding signal,[13],"1.18 fold enrichment (6-mer frequency, TF over GST control)"
same,binding signal,[14],"1.27 fold enrichment (6-mer frequency, TF over GST control)"
same,binding signal,[15],"1.31 fold enrichment (6-mer frequency, TF over GST control)"
same,binding signal,[16],"1.27 fold enrichment (6-mer frequency, TF over GST control)"
same,binding signal,[17],"1.2 fold enrichment (6-mer frequency, TF over GST control)"
same,binding signal,[18],"1.25 fold enrichment (6-mer frequency, TF over GST control)"
